{"source": "PubChem BioAssay AID493191", "about": "(Broad Institute, 2011)", "note": "In all, about 1,300 compounds went through this assay and about 330 (25%) were called active. The rule behind the calls is not given here. Only a sample is shown. A call without a number means that no potency is given here. Potency and affinity values are given separately."}
{"test": "growth inhibition of MALME3 cells – cell-based, CellTiter-Glo, cherry-picked, orthogonal assay for MITF inhibitor project, dose response (AID 493191)", "conditions": "MALME3 melanoma viability, CellTiter-Glo luminescence, 24 h; series mostly up to 35 µM"}
{"smiles": "CCN(CC)CCNC(=O)c1ccc(NC(=O)c2cccc(S(=O)(=O)N3c4ccccc4CC3C)c2)cc1", "note": "(stereo not drawn)", "outcome": "inactive"}
{"smiles": "Cc1ccc(NC(=O)c2cc(-c3cccs3)on2)cc1", "outcome": "inactive"}
{"smiles": "O=[N+]([O-])/C=C\\c1ccc(N2CCCC2)c(F)c1", "outcome": "inactive"}
{"smiles": "CN(C)c1ccc(C2=NOC(CN3C(=O)c4ccccc4S3(=O)=O)C2)cc1", "note": "(stereo not drawn)", "outcome": "inactive"}
{"smiles": "CCC(=O)Nc1cc(C(=O)OCC(=O)c2ccccc2Cl)ccc1C", "outcome": "inactive"}
{"smiles": "O=C(COC(=O)c1ccc(F)c([N+](=O)[O-])c1)NC(=O)NCc1ccccc1", "outcome": "inactive"}
{"smiles": "O=C(NC1CC1)C1CCN(S(=O)(=O)c2ccc(Cl)c([N+](=O)[O-])c2)CC1", "outcome": "inactive"}
{"smiles": "O=C(NCCNc1ccccc1[N+](=O)[O-])c1cc(F)c(F)cc1Cl", "outcome": "inactive"}
{"smiles": "CN(CCC#N)C(=O)COC(=O)c1ccccc1C(=O)c1ccc(Cl)c([N+](=O)[O-])c1", "outcome": "inactive"}
{"smiles": "Cn1cccc1C(=O)NC(=O)COC(=O)c1ccc(S(C)(=O)=O)c([N+](=O)[O-])c1", "outcome": "inactive"}
{"smiles": "N/C(=N\\OC(=O)Cc1cccs1)c1ccccc1", "outcome": "inactive"}
{"smiles": "Cc1ccn2c(Nc3ccccc3)c(-c3ccccn3)nc2c1", "outcome": "inactive"}
{"smiles": "O=C(NC1CCCCC1)C(c1cccnc1)N(C(=O)CCl)c1cccc(Cl)c1", "note": "(stereo not drawn)", "outcome": "inactive"}
{"smiles": "CC1Cc2cc(-c3csc(N)n3)ccc2O1", "note": "(stereo not drawn)", "outcome": "inactive"}
{"smiles": "O=C(Cc1ccccc1)Nc1ccc(NC(=O)c2ccco2)nc1", "outcome": "inactive"}
{"smiles": "CCOC(=O)c1ccc(NC(=O)c2ccc(C)c(S(=O)(=O)N3CCOCC3)c2)cc1", "outcome": "inactive"}
{"smiles": "COc1ccccc1NS(=O)(=O)c1cc(NC(=O)c2ccc(Cl)nc2)ccc1Cl", "outcome": "inactive"}
{"smiles": "CCOc1ccc(C(=O)Nc2cccc(C(=O)O)c2C)cc1Cl", "outcome": "inactive"}
{"smiles": "CCOc1ccc(NC(=O)c2ccccn2)cc1", "outcome": "inactive"}
{"smiles": "COc1ccc(NC(=O)c2cc(-c3ccccc3Cl)on2)cc1", "outcome": "inactive"}
{"smiles": "CCOC(=O)c1ccc(NC(=O)c2ccnn2C)cc1", "outcome": "inactive"}
{"smiles": "O=C(O)c1ccc(C(=O)Nc2ccc(F)cc2)cc1", "outcome": "inactive"}
{"smiles": "O=C1c2ccccc2S(=O)(=O)N1Cc1nc2ccccc2s1", "outcome": "inactive"}
{"smiles": "Cc1ccc2nc(-c3ccncc3)[nH]c2c1", "outcome": "inactive"}
{"smiles": "Fc1ccc(-c2nnc(-c3ccc(F)cc3)o2)cc1", "outcome": "inactive"}
{"smiles": "COCCCn1[nH]c2c3c(ccc2c1=O)C(=O)c1ccccc1C3=O", "outcome": "inactive"}
{"smiles": "O=C(Nc1nc2ccsc2c(=O)s1)C1CCC1", "outcome": "inactive"}
{"smiles": "CN(c1ccc(O)cc1)c1nc(O)c(C2=c3ccccc3=NC2=O)s1", "outcome": "inactive"}
{"smiles": "Cn1cc(C(=O)N/N=C/c2c(O)ccc3ccccc23)ccc1=O", "outcome": "inactive"}
{"smiles": "Cc1cccc(-c2nc(C#N)c(NCc3ccco3)o2)c1", "outcome": "inactive"}
{"smiles": "O=C(NC1CCCCCC1)c1cc2ccccc2oc1=O", "outcome": "inactive"}
{"smiles": "O=C(Nc1ccccc1)C1Cc2ccccc2CN1C(=O)c1ccco1", "note": "(stereo not drawn)", "outcome": "inactive"}
{"smiles": "C=CCNc1nc(-c2ccccn2)nnc1-c1ccccc1", "outcome": "inactive"}
{"smiles": "COc1ccc(NC(=O)Nc2ccc(F)c(F)c2)c(OC)c1", "outcome": "inactive"}
{"smiles": "CCOC(=O)c1ccc2c(c1)n(CC)c(/C=C/N(C)c1ccccc1)[n+]2CC", "outcome": "inactive"}
{"smiles": "CCn1c(/C=C/N(C)c2ccccc2)[n+](CC)c2ccc(Cl)cc21", "outcome": "inactive"}
{"smiles": "Nc1c2c(=O)oc(-c3ccccc3)cc2nn1-c1ccccc1", "outcome": "inactive"}
{"smiles": "COc1cccc(C(=O)N/N=C(/c2ccccc2)c2ccccn2)c1", "outcome": "inactive"}
{"smiles": "COc1cc(C(=O)Oc2c(CN3CCOCC3)cc(Cl)c3cccnc23)cc(OC)c1OC", "outcome": "inactive"}
{"smiles": "O=c1nc(N/N=C/c2ccccn2)cn[nH]1", "outcome": "inactive"}
{"smiles": "CC(C)c1ccc(CNc2ncccn2)cc1", "outcome": "inactive"}
{"smiles": "CCCCN1CCc2c1nc1ccc(Br)cc1c2N", "outcome": "inactive"}
{"smiles": "CCCOc1ccc(-c2c(=O)n(O)c3ccccc3[n+]2[O-])cc1", "outcome": "inactive"}
{"smiles": "BrC(=C\\c1ccccc1)/C=N/n1cnnc1", "outcome": "inactive"}
{"smiles": "Cc1ccc(C#CC[N+]2(CC#Cc3ccc(C)cc3)CCCCC2)cc1", "outcome": "inactive"}
{"smiles": "CN1C/C(=C/c2cccnc2)C(=O)/C(=C/c2cccnc2)C1", "outcome": "inactive"}
{"smiles": "CC(C)N1C/C(=C/c2cccnc2)C(=O)/C(=C/c2cccnc2)C1", "outcome": "inactive"}
{"smiles": "Cc1cccc(OCc2nc3ccccc3n2C)c1", "outcome": "inactive"}
{"smiles": "O=S(=O)(c1ccc(F)cc1)c1snnc1-c1ccccc1", "outcome": "inactive"}
{"smiles": "CCCOc1ccc(C(=O)C(CN2CCCC2)c2ccccc2)cc1", "note": "(stereo not drawn)", "outcome": "inactive"}
{"smiles": "O=C(/C=C/c1ccccc1Cl)NC1CCCCC1", "outcome": "inactive"}
{"smiles": "O=C(CSc1ccc(Cl)cc1)NC1CCCC1", "outcome": "inactive"}
{"smiles": "O=C(CCCN1C(=O)S/C(=C\\c2ccccc2)C1=O)NNC(=O)c1ccccc1O", "outcome": "inactive"}
{"smiles": "N/C(=N\\OC(=O)c1ccccc1Cl)c1ccccn1", "outcome": "inactive"}
{"smiles": "Cc1ccc(C(=O)c2no[n+]([O-])c2C(=O)c2ccc(C)cc2)cc1", "outcome": "inactive"}
{"smiles": "CN(C)c1ccc(/C=N\\NC(=O)c2cccc3cc[nH]c23)cc1", "outcome": "inactive"}
{"smiles": "CCOC(=O)N1CCN(C(=O)c2ccc(Cn3c(=S)[nH]c4ccc(Br)cc4c3=O)cc2)CC1", "outcome": "inactive"}
{"smiles": "CCC(=O)N1CCN(c2ccc(Cl)cc2NC(=O)c2ccc([N+](=O)[O-])o2)CC1", "outcome": "inactive"}
{"smiles": "Cn1c(/C(C#N)=C/c2ccc(-c3ccc(S(N)(=O)=O)cc3)o2)nc2ccccc21", "outcome": "inactive"}
{"smiles": "Clc1c(-c2ccccc2)nc2ccccn12", "outcome": "inactive"}
{"smiles": "Cc1cc(N2CCOCC2)n2ncc(-c3ccccc3Cl)c2n1", "outcome": "inactive"}
{"smiles": "Cc1cc(C(=O)CN2C(=O)c3ccccc3S2(=O)=O)c(C)n1-c1ccccc1", "outcome": "inactive"}
{"smiles": "C#Cc1cccc(NC(=O)CSc2nnc(-c3ccc(C(F)(F)F)cn3)o2)c1", "outcome": "inactive"}
{"smiles": "Cc1ccc2c(c1)Oc1ccc(NC(=O)CCl)cc1C(=O)N2", "outcome": "inactive"}
{"smiles": "CCCN(CC(=O)Nc1ccccc1C)C(=O)CCl", "outcome": "inactive"}
{"smiles": "Cc1ccc(CC(=O)Nc2ccc(Cl)cn2)cc1", "outcome": "inactive"}
{"smiles": "CS(=O)(=O)c1ccc2nc(NC(=O)c3ccccc3Br)sc2c1", "outcome": "inactive"}
{"smiles": "O=C(c1ccc(F)cc1)C(CN1CCOCC1)c1ccccc1", "note": "(stereo not drawn)", "outcome": "inactive"}
{"smiles": "COc1cc(CN2CCC(Cc3ccccc3)CC2)cc(OC)c1OC", "outcome": "inactive"}
{"smiles": "COc1ccc(S(=O)NC2CCCCC2)c(OC)c1C", "note": "(stereo not drawn)", "outcome": "inactive"}
{"smiles": "CC(=O)c1ccc(S(=O)(=O)N2CCN(C(=O)/C=C/c3ccc4ccccc4n3)CC2)cc1", "outcome": "inactive"}
{"smiles": "COc1ccc(NC(=O)c2cc3ccccc3[nH]2)cc1", "outcome": "inactive"}
{"smiles": "COc1ccc2cc3cc(C(=O)NCCc4ccc(OC)c(OC)c4)oc3nc2c1", "outcome": "inactive"}
{"smiles": "Cc1cc(O)ccc1Nc1nc(-c2cccnc2)cs1", "outcome": "inactive"}
{"smiles": "CCOC(=O)C1CCCN(C(=O)C2CCN(S(=O)(=O)CC)CC2)C1", "note": "(stereo not drawn)", "outcome": "inactive"}
{"smiles": "CCOc1ccc(OCc2ccc(C(=O)N/N=C(\\C)c3ccccn3)cc2)cc1", "outcome": "inactive"}
{"smiles": "CCOC(=O)c1ccc(NC(=O)Cc2cccs2)cc1", "outcome": "inactive"}
{"smiles": "CCc1ccc(Nc2nc(C)cc(C)n2)cc1", "outcome": "inactive"}
{"smiles": "CCOC(=O)c1ccc(NC(=O)CC2SCCNC2=O)cc1", "note": "(stereo not drawn)", "outcome": "inactive"}
{"smiles": "COc1ccccc1-c1nnc(-c2ccc(C)cc2)o1", "outcome": "inactive"}
{"smiles": "COCCNC(=O)c1cc2sc3ccccc3c2s1", "outcome": "inactive"}
{"smiles": "O=C(N/N=C/c1cc(Cl)ccc1O)c1ccncc1", "outcome": "inactive"}
{"smiles": "COc1cc2nc(SCC(=O)NCc3ccco3)n(Cc3ccc(Cl)cc3)c(=O)c2cc1OC", "outcome": "inactive"}
{"smiles": "CCCCCCN1C=CC(=C2C(=O)c3ccccc3C2=O)C=C1", "outcome": "inactive"}
{"smiles": "CC1CCN(Cc2nc(-c3ccc(Cl)cc3)no2)CC1", "outcome": "inactive"}
{"smiles": "CC1CC(C)C[N+](=C2C=C(N3CCCC3)CC(C)(C)C2)C1", "note": "(stereo not drawn)", "outcome": "inactive"}
{"smiles": "Cc1ccc(C(=O)C[n+]2cc(-c3ccc(C)cc3)n3c2CCCCC3)cc1", "outcome": "inactive"}
{"smiles": "Cc1ccc(C(=O)NC2=NCCS2)cc1Cl", "outcome": "inactive"}
{"smiles": "C=CC[n+]1c(-c2ccc(C)cc2)csc1Nc1ccc(NC(C)=O)cc1", "outcome": "inactive"}
{"smiles": "CCOc1ccc2nc(NC(=O)Cc3cccs3)sc2c1", "outcome": "inactive"}
{"smiles": "CC(C)(CO)NC(=O)c1ccc2nc(Cc3cccc(Cl)c3)oc2c1", "outcome": "inactive"}
{"smiles": "Cc1nn(C)cc1/C=C/C(=O)c1cccs1", "outcome": "inactive"}
{"smiles": "CCOc1ccc(-n2c(-c3ccc(Br)cc3)c[n+]3c2CCCCC3)cc1", "outcome": "inactive"}
{"smiles": "O=C1c2ccccc2C(=O)N1CCSc1ccccc1", "outcome": "inactive"}
{"smiles": "COc1cccc(NC(=O)Nc2cccc(C(=O)O)c2)c1", "outcome": "inactive"}
{"smiles": "COc1cc(OC)cc(C(=O)Nc2ccc3c(c2)OCCO3)c1", "outcome": "inactive"}
{"smiles": "CCN(C(=O)c1ccco1)c1nc(-c2ccc(OC)cc2)cs1", "outcome": "inactive"}
{"smiles": "COc1cc2c(cc1O)C(SC)=NC(C)(C)C2", "outcome": "inactive"}
{"smiles": "CC(C)c1ccc(/C=N/Nc2ccc(C(=O)O)cc2)cc1", "outcome": "inactive"}
{"smiles": "CCN1c2ccccc2NC2C1C(C(C)=O)C(=O)N2c1ccc(Cl)cc1", "note": "(stereo not drawn)", "outcome": "inactive"}
{"smiles": "Cc1nc(NCCOc2ccccc2)sc1C(=O)Nc1ccccc1", "outcome": "inactive"}
{"smiles": "CCOC(=O)c1sc(-c2ccccc2)cc1N", "outcome": "inactive"}
{"smiles": "CCOC(=O)c1c(C)[nH]c(C)c1C(=O)COC(=O)c1ccc([N+](=O)[O-])s1", "outcome": "inactive"}
{"smiles": "COc1ccc(C)cc1Nc1nc(N)c2cc(OC)c(OC)cc2n1", "outcome": "inactive"}
{"smiles": "CC(C)CC(=O)NC(c1cccs1)c1ccc2cccnc2c1O", "note": "(stereo not drawn)", "outcome": "inactive"}
{"smiles": "N/C(=N\\OC(=O)c1ccncc1)c1cccc([N+](=O)[O-])c1", "outcome": "inactive"}
{"smiles": "Cc1c(C#N)c(NC(=O)CCl)n(Cc2ccccc2)c1C", "outcome": "inactive"}
{"smiles": "Cc1ccc(OCC(=O)Nc2ccccc2F)cc1", "outcome": "inactive"}
{"smiles": "Fc1cccc(Cl)c1CSc1nnc(-c2ccncc2)o1", "outcome": "inactive"}
{"smiles": "CC(=O)N/C(N)=N/c1nc(=O)c2ccccc2s1", "outcome": "inactive"}
{"smiles": "NC(=O)c1c(NC(=O)c2cccnc2)sc2c1CCCCC2", "outcome": "inactive"}
{"smiles": "CCOc1ccc(N/C=C/C(=O)c2ccc(OC)c(OC)c2)cc1", "outcome": "inactive"}
{"smiles": "OCCNc1c2ccccc2nc2ccccc12", "outcome": "inactive"}
{"smiles": "Clc1ccc(-c2noc(CN3CCOCC3)n2)cc1", "outcome": "inactive"}
{"smiles": "NNC(=O)Cn1c(SCc2ccccc2)nc2ccccc21", "outcome": "inactive"}
{"smiles": "COc1ccc(N/C=C\\C(=O)c2ccc3ccccc3c2)cc1", "outcome": "inactive"}
{"smiles": "O=C(Nc1ccc([N+](=O)[O-])cc1)c1ccccc1", "outcome": "inactive"}
{"smiles": "COc1ccc(-c2csc(Nc3ccccn3)n2)cc1OC", "outcome": "inactive"}
